Reference: PubChem BioAssay
Calls of active or inactive are those of the source.

Key:
[1] = test system: Plasmodium falciparum Sir2 (PF13_0152, Sir2A); assay: pfSir2 binders on small-molecule microarrays, primary screen, biochemical, small-molecule microarray, 635 nm fluorescence (AID 1098); settings: small-molecule microarray binding, fluorescence 635 nm; higher = more signal;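 further: score merges spot fluorescence intensity with its signal-to-noise ratio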
[2] = small-molecule microarray binders of probe aDKK1, primary screen, biochemical, biotinylated probe, 635/667 nm fluorescence (AID 1099); settings: higher = more signal;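 further: score merges 667nm spot fluorescence with signal to noise across triplicate slides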
[3] = small-molecule microarray binders of probe aCHRDL2, primary screen, biochemical, biotinylated probe, 635/667 nm fluorescence (AID 1100); settings: higher = more signal
[4] = splicing luciferase reporter signal modulators, primary screen, spliceosome inhibition project, cell-based, HEK293, splice +/- reporter (AID 1101); settings: luminescence, 24 h, higher = more signal, called active from +8 up or from −8 down;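 further: HEK293 cells carrying a splicing-competent luciferase reporter gene; test concentration not given here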
[5] = biological target: Fibroblast growth factor 10 (Homo sapiens) (UniProt O15520); assay: FGF10 binders on small-molecule microarrays, primary screen, biochemical, small-molecule microarray, 635 nm fluorescence (AID 1102); settings: FGF10 binding, fluorescence 635 nm, higher = more signal
Fibroblast growth factor 10 (Homo sapiens), sequence (O15520 whole entry, looked up): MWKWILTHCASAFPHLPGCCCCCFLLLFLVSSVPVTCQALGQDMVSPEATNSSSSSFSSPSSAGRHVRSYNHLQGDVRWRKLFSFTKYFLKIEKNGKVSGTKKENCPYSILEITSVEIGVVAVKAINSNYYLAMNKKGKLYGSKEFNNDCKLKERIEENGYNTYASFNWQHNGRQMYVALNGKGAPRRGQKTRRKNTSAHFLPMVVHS

[6] = test system: glycogen synthase kinase-3 (GSK3A per assay name; protocol says GSK3B); assay: GSK3 binders on small-molecule microarrays, primary screen, biochemical, small-molecule microarray, 635 nm fluorescence, GSK3A (AID 1103); settings: small-molecule microarray binding, fluorescence 635 nm; higher = more signal; further: the record names both GSK3A and GSK3B
[7] = biological target: Epidermal growth factor receptor (Homo sapiens) (UniProt P00533); assay: EGFR binders on small-molecule microarrays, primary screen, biochemical, small-molecule microarray, 635 nm fluorescence (AID 1104); settings: EGFR binding, higher = more signal;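 further: score merges 667 nm emission intensity with spot signal to noise over triplicate slides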
Epidermal growth factor receptor (Homo sapiens), sequence (P00533 whole entry, looked up): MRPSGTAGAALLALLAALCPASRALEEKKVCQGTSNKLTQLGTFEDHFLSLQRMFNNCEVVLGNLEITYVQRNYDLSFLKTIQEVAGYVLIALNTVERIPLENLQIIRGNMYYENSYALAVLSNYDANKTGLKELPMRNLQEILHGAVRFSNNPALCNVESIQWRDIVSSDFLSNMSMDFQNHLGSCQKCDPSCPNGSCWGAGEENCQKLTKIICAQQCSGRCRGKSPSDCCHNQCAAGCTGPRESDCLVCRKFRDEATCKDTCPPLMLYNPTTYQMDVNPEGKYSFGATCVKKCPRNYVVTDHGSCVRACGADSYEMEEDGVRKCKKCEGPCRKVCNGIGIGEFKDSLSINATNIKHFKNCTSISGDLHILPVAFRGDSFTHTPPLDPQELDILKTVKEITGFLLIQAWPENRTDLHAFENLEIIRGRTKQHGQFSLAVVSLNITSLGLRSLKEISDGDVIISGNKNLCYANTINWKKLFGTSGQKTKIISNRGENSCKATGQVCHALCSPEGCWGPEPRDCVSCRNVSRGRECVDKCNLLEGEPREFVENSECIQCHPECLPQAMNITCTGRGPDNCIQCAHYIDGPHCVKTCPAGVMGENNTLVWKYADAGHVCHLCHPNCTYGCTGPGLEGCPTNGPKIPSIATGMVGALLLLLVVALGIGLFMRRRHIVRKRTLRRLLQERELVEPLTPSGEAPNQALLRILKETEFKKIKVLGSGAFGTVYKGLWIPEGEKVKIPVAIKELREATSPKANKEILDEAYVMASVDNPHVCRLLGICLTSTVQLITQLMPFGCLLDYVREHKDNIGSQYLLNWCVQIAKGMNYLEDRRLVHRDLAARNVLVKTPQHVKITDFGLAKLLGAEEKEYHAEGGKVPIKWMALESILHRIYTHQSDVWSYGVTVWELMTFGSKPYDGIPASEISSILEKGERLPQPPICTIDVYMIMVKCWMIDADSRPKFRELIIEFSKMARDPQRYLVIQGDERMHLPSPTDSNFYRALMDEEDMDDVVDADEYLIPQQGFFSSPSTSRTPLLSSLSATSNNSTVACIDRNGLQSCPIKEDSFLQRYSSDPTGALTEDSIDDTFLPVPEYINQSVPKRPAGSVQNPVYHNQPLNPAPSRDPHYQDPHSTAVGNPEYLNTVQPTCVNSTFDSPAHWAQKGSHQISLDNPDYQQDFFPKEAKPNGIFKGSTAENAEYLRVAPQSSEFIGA

[8] = biological target: Follistatin-related protein 3 (Homo sapiens) (UniProt O95633); assay: FSTL3 binders on small-molecule microarrays, primary screen, biochemical, small-molecule microarray, 635 nm fluorescence (AID 1105); settings: FSTL3 binding, higher = more signal;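 further: score merges emission near 667 nm and signal to noise per printed spot across three slides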
Follistatin-related protein 3 (Homo sapiens), sequence (O95633 whole entry, looked up): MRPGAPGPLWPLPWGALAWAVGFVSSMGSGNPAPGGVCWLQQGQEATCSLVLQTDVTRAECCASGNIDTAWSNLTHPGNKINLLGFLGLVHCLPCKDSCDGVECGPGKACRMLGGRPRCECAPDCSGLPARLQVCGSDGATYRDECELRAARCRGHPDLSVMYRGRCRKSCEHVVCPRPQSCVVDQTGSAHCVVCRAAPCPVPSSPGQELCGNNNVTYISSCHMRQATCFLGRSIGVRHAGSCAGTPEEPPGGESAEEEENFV

[9] = biological target: Dickkopf-related protein 1 (Homo sapiens) (UniProt O94907); assay: DKK1 binders on small-molecule microarrays, primary screen, biochemical, small-molecule microarray, 635 nm fluorescence scan (AID 1106); settings: DKK1 binding, higher = more signal;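 further: score merges emission near 667 nm with signal to noise over three replicate slides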
Dickkopf-related protein 1 (Homo sapiens), sequence (O94907 whole entry, looked up): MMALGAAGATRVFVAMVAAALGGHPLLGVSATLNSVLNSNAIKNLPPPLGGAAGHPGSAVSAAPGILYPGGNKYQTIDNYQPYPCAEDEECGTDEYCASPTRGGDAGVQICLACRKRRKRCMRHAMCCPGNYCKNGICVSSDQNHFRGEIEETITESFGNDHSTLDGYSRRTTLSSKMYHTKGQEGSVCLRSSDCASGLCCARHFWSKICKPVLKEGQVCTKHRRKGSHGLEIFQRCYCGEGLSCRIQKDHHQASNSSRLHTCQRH

[10] = test system: Inhibin beta A chain (activin A); assay: INHBA (activin A) binders on microarrays, primary screen, biochemical, small-molecule microarray, 635 nm fluorescence scan (AID 1107); settings: small-molecule microarray binding, higher = more signal;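 further: mouse activin A protein probed at 4.33 µg/mL on printed slides; score merges bound-protein fluorescence near 667 nm with spot signal-to-noise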
[11] = test system: Human papillomavirus type 1a protein E7 (residues 44-93); assay: HPV1a E7 fragment binders on microarrays, primary screen, biochemical, small-molecule microarray, residues 44-93, 635 nm fluorescence (AID 1108); settings: small-molecule microarray binding, fluorescence 635 nm; higher = more signal;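 further: E7 fragment applied at 1 µg/mL in TBST for 1 h at 4 C; score combines spot fluorescence with its signal to noise ratio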
[12] = modulators of HCV replicon luciferase signal, primary screen, HCV replication inhibitor project, Huh7 cells, luciferase reporter (AID 1109); settings: 48 h, higher = more signal;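 further: huh7 hepatoma cells harbouring a luciferase neomycin HCV replicon reporter; luciferase luminescence as measure of HCV replicon replication; test concentration not given here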
[13] = biological target: Left-right determination factor 2 (Homo sapiens) (UniProt O00292); assay: LEFTY2 binders on small-molecule microarrays, primary screen, biochemical, small-molecule microarray, 635 nm fluorescence scan (AID 1110); settings: LEFTY2 binding, higher = more signal
Left-right determination factor 2 (Homo sapiens), sequence (O00292 whole entry, looked up): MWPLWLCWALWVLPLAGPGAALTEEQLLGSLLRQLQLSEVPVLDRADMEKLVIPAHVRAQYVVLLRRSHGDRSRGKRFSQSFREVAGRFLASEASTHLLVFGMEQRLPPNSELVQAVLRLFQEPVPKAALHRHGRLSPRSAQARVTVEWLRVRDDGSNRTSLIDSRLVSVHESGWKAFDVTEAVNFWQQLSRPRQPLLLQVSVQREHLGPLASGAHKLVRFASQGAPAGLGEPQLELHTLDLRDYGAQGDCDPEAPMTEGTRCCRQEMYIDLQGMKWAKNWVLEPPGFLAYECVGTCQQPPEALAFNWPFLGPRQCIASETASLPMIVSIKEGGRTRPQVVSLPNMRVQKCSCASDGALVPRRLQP

[14] = biological target: Calmodulin-1 (Homo sapiens) (UniProt P0DP23); assay: CALM1 binders on microarrays, EGTA buffer, profiling panel, biochemical, small-molecule microarray, Cy5-labelled CALM1 (AID 1111); settings: Cy5-CALM1 binding fluorescence, higher = more signal;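 further: labelled calmodulin applied in Tris saline Tween buffer holding calcium plus EGTA and DTT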
[15] = biological target: Calmodulin-1 (Homo sapiens) (UniProt P0DP23); assay: calcium-bound CALM1 binders on microarrays, profiling panel, artefact control for SMM control-protein annotation, biochemical, small-molecule microarray, Cy5-labelled CALM1, plus calcium (AID 1112); settings: Cy5-CALM1 binding fluorescence, higher = more signal;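 further: score merges spot fluorescence with signal to noise from triplicate slides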
[16] = small-molecule microarray binders of probe aWnt5a, primary screen, biochemical, biotinylated probe, 635/667 nm fluorescence (AID 1113); settings: higher = more signal;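 further: score merges 667 nm fluorescence intensity with signal-to-noise per printed feature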
[17] = small-molecule microarray binders of probe aShh, primary screen, biochemical, biotinylated probe, 635/667 nm fluorescence (AID 1114); settings: higher = more signal;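 further: probe is biotin-labelled aShh protein from a stem cell growth factor screen; measures binding of labelled protein to compounds printed on the slide; score merges feature fluorescence at 667 nm with signal-to-noise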
[18] = small-molecule microarray binders of probe aNog, primary screen, biochemical, biotinylated probe, 635/667 nm fluorescence (AID 1115); settings: higher = more signal;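 further: probe is biotinylated aNog protein used at 0.15 µg/mL for 1 h at 4 C; z-score combines 667 nm fluorescence of each spot with its signal to noise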
[19] = biological target: Torsin-1A-interacting protein 1 (Homo sapiens) (UniProt Q5JTV8); assay: LAP1 binders from COS7 cell lysate, primary screen, small-molecule microarray, 635/667 nm fluorescence (AID 1116); settings: COS7-hLAP1 lysate binding, 635 nm fluorescence, higher = more signal
Torsin-1A-interacting protein 1 (Homo sapiens), sequence (Q5JTV8 whole entry, looked up): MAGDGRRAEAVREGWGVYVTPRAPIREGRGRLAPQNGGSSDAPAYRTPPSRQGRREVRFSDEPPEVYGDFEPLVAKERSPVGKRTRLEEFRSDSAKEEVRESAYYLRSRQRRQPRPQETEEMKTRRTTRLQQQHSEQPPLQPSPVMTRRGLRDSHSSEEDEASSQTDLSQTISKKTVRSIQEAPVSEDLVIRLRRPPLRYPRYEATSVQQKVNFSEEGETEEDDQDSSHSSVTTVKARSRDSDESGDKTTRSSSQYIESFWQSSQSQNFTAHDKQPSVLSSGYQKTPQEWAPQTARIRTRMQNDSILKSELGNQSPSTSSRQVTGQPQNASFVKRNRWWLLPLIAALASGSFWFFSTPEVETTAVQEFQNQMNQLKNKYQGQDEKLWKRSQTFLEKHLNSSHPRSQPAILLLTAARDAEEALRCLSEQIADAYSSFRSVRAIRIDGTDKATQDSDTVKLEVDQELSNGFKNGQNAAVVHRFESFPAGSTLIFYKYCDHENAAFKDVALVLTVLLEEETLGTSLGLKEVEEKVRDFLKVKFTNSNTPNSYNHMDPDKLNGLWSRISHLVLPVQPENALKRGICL

[20] = biological target: Alpha-bungarotoxin (Bungarus multicinctus) (UniProt P60615); assay: alpha-bungarotoxin binders on microarray, profiling panel, artefact control for SMM control protein annotation, biochemical, small-molecule microarray, Alexa647 label, 635/667 nm fluorescence (AID 1117); settings: alpha-BTX-A647 binding fluorescence, higher = more signal
Alpha-bungarotoxin (Bungarus multicinctus), sequence (P60615 whole entry, looked up): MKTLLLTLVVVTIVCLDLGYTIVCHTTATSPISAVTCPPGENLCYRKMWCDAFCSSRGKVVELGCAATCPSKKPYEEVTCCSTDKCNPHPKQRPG

| Compound | composite z-score [1] | composite z-score [2] | composite z-score [3] | z-score [4] | composite z-score [5] | composite z-score [6] | composite z-score [7] | composite z-score [8] | composite z-score [9] | composite z-score [10] | composite z-score [11] | z-score [12] | composite z-score [13] | composite z-score [14] | composite z-score [15] | composite z-score [16] | composite z-score [17] | composite z-score [18] | composite z-score [19] | composite z-score [20] |
| --- | --- | --- | --- | --- | --- | --- | --- | --- | --- | --- | --- | --- | --- | --- | --- | --- | --- | --- | --- | --- |
| COCCOC(=O)N1C(=O)[C@@]2(c3cc(C#CC4=CCCCC4)ccc31)[C@H](C(=O)NC[C@H](O)c1ccccc1)[C@H]1C(=O)O[C@H](c3ccccc3)[C@H](c3ccccc3)N1[C@@H]2c1ccc(OCCO)cc1 | 0.915 | -0.18 | 0.226 | -0.718 (inactive) | 1.29 | 1.28 | 0.483 | 1.37 | 0.817 | 0.49 | 1.41 | -2.08 | 0.537 | 0.774 | -0.206 | 0.0115 | -0.279 | 0.165 | 1 | 1.28 |
| CCN1C(C)=C(C(=O)OC)[C@@H](c2ccccc2)N2C(=O)[C@@]3(C(=O)OC)O[C@@]12[C@@H]1C(=O)CCC[C@@H]13 | 0.604 | -0.786 | -1.31 | -0.814 (inactive) | 0.903 | 0.8 | 0.648 | 1.06 | 1.85 | 1.01 | 0.0258 | -0.216 | 1.38 | -1.2 | -1.08 | -0.0758 | 0.0637 | -0.43 | 0.157 | -0.954 |
| CCC1=C2CN(Cc3ccccc3Br)[C@@H]([C@@H](O)Cc3ccccc3)C2C=CCC1 (stereo not given in full) | 0.124 | -0.0181 | -0.311 | -2.14 (inactive) | 0.597 | 0.6 | 0.164 | 0.961 | 0.513 | 0.677 | 1.38 | -2.97 | 0.473 | 0.417 | -0.419 | -0.148 | -0.0709 | -0.278 | -0.131 | 0.616 |
| C#CCCCON=C1C[C@@H](O)[C@@H](O)[C@@H]2[C@@H]3C(=O)N(Cc4ccc5c(c4)OCO5)C(=O)[C@@H]3CC[C@H]12 | 0.419 | -0.254 | -0.463 | -0.16 (inactive) | 1.34 | 0.253 | 0.328 | 0.578 | 0.59 | -0.345 | 1.36 | -0.0463 | 0.774 | 0.601 | -0.783 | -0.0735 | 0.0796 | -0.326 | 1.34 | 0.24 |
| CO[C@H]1COC(=O)[C@H](C)NC(=O)CC=C[C@@H](C)[C@H](NS(=O)(=O)c2ccc(C)cc2)COC(=O)CC=C[C@@H]1C | 0.997 | -0.667 | -1.28 | -0.489 (inactive) | 0.27 | -0.0078 | 0.778 | 0.956 | 0.979 | 1.47 | -0.9 | -0.05 | 0.285 | -1.11 | -1.46 | -0.137 | -0.0709 | -0.12 | 0.368 | -0.555 |
| COc1ccc([Si](C)(C)[C@@H]2[C@@H](CCO)O[C@]3(C(=O)N(Cc4ccccc4)c4ccccc43)[C@H]2C)cc1 | 0.183 | -0.18 | -0.455 | -0.535 (inactive) | 0.633 | 0.16 | 0.187 | 0.174 | 0.104 | -0.0249 | 0.566 | -1.84 | 0.224 | 0.398 | 0.49 | -0.148 | -0.217 | 0.202 | 0.526 | 0.124 |
| O=C1C2C=CC(C(O)Cc3ccccc3)N(Nc3ccc([N+](=O)[O-])cc3)C2C(=O)N1c1ccccc1 (stereo not given) | 1.04 | 1.07 | 0.498 | 0.843 (inactive) | 0.653 | 0.539 | 0.277 | 0.576 | -0.0044 | 0.582 | 0.508 | -0.531 | 0.0886 | 0.417 | 0.426 | 0.159 | 0.203 | 0.905 | 0.937 | 0.307 |
| CO[C@H]1COC(=O)[C@H](Cc2ccccc2)NC(=O)CC=C[C@@H](C)[C@H](OC)COC(=O)CC=C[C@@H]1C | 0.143 | 0.077 | -0.473 | -0.875 (inactive) | 0.323 | 0.418 | 0.44 | 0.532 | 0.898 | -0.405 | 0.482 | 0.401 | 1.11 | -0.0075 | -0.61 | -0.134 | 0.0022 | -0.0682 | 0.311 | 0.426 |
